The source of these data is PubChem BioAssay (EPA / NIEHS).

For orientation: AC50 means the concentration at which the activity in the assay is half-maximal.

Active and inactive are the calls of the source. How the source made its calls: active means hit-call score of the fitted dose curve at least 0.9, where 1 is the maximum; inactive means score below 0.9.

Read-out in assay [1]: Interleukin-1 alpha (IL1a), IL1A (gene 3552)
The assay is described as follows: BSK_KF3CT_IL1a: BioMAP Diversity Plus: KF3CT Assay for Interleukin-1 alpha (IL1a) Biomarker Activity (AID 2283070). The note with it: primary human keratinocytes with fibroblasts; actives raise or lower the signal. An outline of the steps:
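Readout is IL-1a level by ELISA, compared bidirectionally with DMSO as baseline. Cells: human keratinocytes co-cultured with foreskin fibroblasts, harvested 24 h post-dose.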

Read-out in assay [2]: TIMP metallopeptidase inhibitor 2 (TIMP2), TIMP2 (gene 7077)
The assay is described as follows: BSK_KF3CT_TIMP2: BioMAP Diversity Plus: KF3CT Assay for TIMP metallopeptidase inhibitor 2 (TIMP2) Biomarker Activity (AID 2283071). The note with it: primary human keratinocytes with fibroblasts; actives raise or lower the signal. The method in brief: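 ELISA readout of TIMP-2 in keratinocyte plus foreskin fibroblast co-cultures (human skin primary cells), 24 h post-dose. Gain or loss of signal fitted relative to DMSO.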

Read-out in assay [3]: Transforming growth factor beta 1 (TGFb1), TGFB1 (gene 7040)
Nature of the assay: BSK_KF3CT_TGFb1: BioMAP Diversity Plus: KF3CT Assay for Transforming growth factor beta 1 (TGFb1) Biomarker Activity (AID 2283072). The note with it: primary human keratinocytes with fibroblasts; actives raise or lower the signal. An outline of the steps: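 Read-out: ELISA for TGF-b1 in keratinocyte/foreskin fibroblast human skin co-culture, 24 h after dosing; bidirectional curve fit vs DMSO baseline; gain or loss of signal scored.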

Read-out in assay [4]: C-C motif chemokine 2 (Homo sapiens) (UniProt P13500)
Nature of the assay: BSK_KF3CT_MCP1: BioMAP Diversity Plus: KF3CT Assay for Monocyte Chemoattractant Protein 1 (MCP1/CCL2) Biomarker Activity (AID 2283073). Conditions: primary human keratinocytes with fibroblasts; actives raise or lower the signal. An outline of the steps: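 KF3CT skin co-culture (keratinocytes/foreskin fibroblasts), 24 h post-dose; MCP-1 by ELISA; gain/loss of signal fit bidirectionally vs DMSO baseline.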

Read-out in assay [5]: Matrix Metallopeptidase 9 (MMP9), MMP9 (gene 4318)
Nature of the assay: BSK_KF3CT_MMP9: BioMAP Diversity Plus: KF3CT Assay for Matrix Metallopeptidase 9 (MMP9) Biomarker Activity (AID 2283074).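 On AC50: MMP9 protein level quantified by ELISA in the co-culture.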 Conditions: primary human keratinocytes with fibroblasts; actives raise or lower the signal. The method in brief: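 Values come from bidirectional fitting relative to DMSO of MMP-9 levels, which were measured by ELISA. Measurements were taken 24 h after chemical dosing of a keratinocyte and foreskin fibroblast co-culture.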

Read-out in assay [6]: urokinase plasminogen activator (uPA), PLAU (gene 5328)
The assay is described as follows: BSK_KF3CT_uPA: BioMAP Diversity Plus: KF3CT Assay for urokinase plasminogen activator (uPA) Biomarker Activity (AID 2283075). The note with it: primary human keratinocytes with fibroblasts; actives raise or lower the signal. The method in brief: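 Values derive from bidirectional fitting against DMSO controls. Keratinocyte/foreskin fibroblast co-cultures received chemical; 24 h later uPA was detected by ELISA, with SRB total-protein staining in parallel wells for overt cytotoxicity.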

Read-out in assay [7]: CD40, CD40 (gene 958)
The assay is described as follows: BSK_LPS_CD40: BioMAP Diversity Plus: LPS Assay for CD40 Biomarker Activity (AID 2283076). The note with it: primary human HUVEC with PBMC; actives raise or lower the signal. An outline of the steps: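 ELISA readout of CD40 in HUVEC/PBMC co-culture (BSK_LPS system), 24 h post-dosing; bidirectional curve fit, DMSO baseline; parallel SRB total-protein staining for cytotoxicity.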

Read-out in assay [8]: E-selectin (Homo sapiens) (UniProt P16581)
The assay is described as follows: BSK_LPS_Eselectin: BioMAP Diversity Plus: LPS Assay for Eselectin Biomarker Activity (AID 2283077). Conditions: primary human HUVEC with PBMC; actives raise or lower the signal. The method in brief: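 ELISA readout of E-selectin, 24 h post-dose, HUVEC + PBMC co-culture (LPS system). Gain or loss of signal vs DMSO baseline, bidirectional fit.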

Read-out in assay [9]: Interleukin-8 (IL8), CXCL8 (gene 3576)
Nature of the assay: BSK_LPS_IL8: BioMAP Diversity Plus: LPS Assay for Interleukin-8 (IL8) Biomarker Activity (AID 2283078). Conditions: primary human HUVEC with PBMC; actives raise or lower the signal. An outline of the steps:
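HUVEC + PBMC co-culture, LPS-activated; test chemicals dosed, IL-8 read by ELISA at 24 h. Bidirectional curve fit vs DMSO baseline (gain or loss of signal).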

The nature of assay [10]: BSK_LPS_SRB: Viability Assessment in the BioMAP Diversity Plus: LPS Assay (AID 2283079).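 Further: total protein by sulforhodamine B absorbance as a cytotoxicity measure; measured one day after compound addition; fitted in both directions against DMSO so loss or gain of signal counts.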 The note with it: primary human HUVEC with PBMC. The method in brief:
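HUVEC + PBMC co-culture, LPS-stimulated; compound 24 h. 10% TCA fix, 0.1% SRB stain, A560. Bidirectional fit vs DMSO.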

Read-out in assay [11]: Interleukin-1 alpha (IL1a), IL1A (gene 3552)
The assay is described as follows: BSK_LPS_IL1a: BioMAP Diversity Plus: LPS Assay for Interleukin-1 alpha (IL1a) Biomarker Activity (AID 2283080). The note with it: primary human HUVEC with PBMC; actives raise or lower the signal. An outline of the steps: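 HUVEC/PBMC co-culture, LPS system; 24 h after dosing; IL-1a by ELISA; gain or loss of signal fitted bidirectionally vs DMSO baseline.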

Read-out in assay [12]: Monocyte Chemoattractant Protein-1 (MCP1), CCL2 (gene 6347)
The assay is described as follows: BSK_LPS_MCP1: BioMAP Diversity Plus: LPS Assay for Monocyte Chemoattractant Protein-1 (MCP1) Biomarker Activity (AID 2283081).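 On AC50: secreted MCP-1 protein quantified by ELISA in culture supernatant.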 The note with it: primary human HUVEC with PBMC; actives raise or lower the signal. An outline of the steps: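 ELISA read-out of MCP-1 after 24 h chemical dosing of a human umbilical vein endothelial cell/peripheral blood mononuclear cell co-culture stimulated with LPS. Gain or loss of signal fitted relative to DMSO controls.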

Assay [13] can be described thus: BSK_LPS_PGE2: BioMAP Diversity Plus: LPS Assay for Prostaglandin E2 (PGE2) Biomarker Activity (AID 2283082). Conditions: primary human HUVEC with PBMC; actives raise or lower the signal. An outline of the steps: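 ELISA read-out of PGE2 from human umbilical vein endothelial cells co-cultured with peripheral blood mononuclear cells under LPS, 24 h post-dose. Gain or loss of signal scored relative to DMSO baseline.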

Read-out in assay [14]: Macrophage colony-stimulating factor (MCSF), CSF1 (gene 1435)
The assay is described as follows: BSK_LPS_MCSF: BioMAP Diversity Plus: LPS Assay for Macrophage colony-stimulating factor (MCSF) Biomarker Activity (AID 2283083). The note with it: primary human HUVEC with PBMC; actives raise or lower the signal. The method in brief: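 HUVEC + PBMC co-culture (human primary), 24 h post-dose; M-CSF by ELISA; gain/loss of signal fitted bidirectionally vs DMSO baseline.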

Read-out in assay [15]: Tissue Factor, F3 (gene 2152)
Nature of the assay: BSK_LPS_TissueFactor: BioMAP Diversity Plus: LPS Assay for Tissue Factor Biomarker Activity (AID 2283084). The note with it: primary human HUVEC with PBMC; actives raise or lower the signal. The method in brief:
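HUVEC/PBMC co-culture, LPS-activated; CD142 ELISA read 24 h post-dose; bidirectional curve fit vs DMSO negative control.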

Read-out in assay [16]: Tumor necrosis factor (Homo sapiens) (UniProt P01375)
Nature of the assay: BSK_LPS_TNFa: BioMAP Diversity Plus: LPS Assay for Tumour Necrosis Factor alpha (TNFa) Biomarker Activity (AID 2283085).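 On AC50: TNFa protein level quantified by ELISA in the co-culture.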 Conditions: primary human HUVEC with PBMC; actives raise or lower the signal. An outline of the steps: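 HUVEC/PBMC co-culture, LPS-stimulated; 24 h post-dose; TNFa by ELISA; gain or loss of signal fitted bidirectionally vs DMSO baseline.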

Read-out in assay [17]: CD38, CD38 (gene 952)
The assay is described as follows: BSK_SAg_CD38: BioMAP Diversity Plus: SAg Assay for CD38 Biomarker Activity (AID 2283087). Conditions: primary human HUVEC with PBMC; actives raise or lower the signal. An outline of the steps: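 Measures CD38 on a human endothelial/PBMC co-culture driven by SEB and TSST-1, 24 h after compound exposure, using ELISA with fluorescence detection; DMSO defines baseline for bidirectional curve fitting.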

Read-out in assay [18]: CD69, CD69 (gene 969)
The assay is described as follows: BSK_SAg_CD69: BioMAP Diversity Plus: SAg Assay for CD69 Biomarker Activity (AID 2283089).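 On AC50: cell surface CD69 protein quantified by ELISA with fluorescence detection.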 The note with it: primary human HUVEC with PBMC; actives raise or lower the signal. An outline of the steps: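 HUVEC co-cultured with PBMC were dosed with chemical, and CD69 was measured by ELISA with fluorescence read-out 24 h later. Bidirectional curve fitting used DMSO as negative control and activity baseline.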

Read-out in assay [19]: Vascular cell adhesion molecule 1 (VCAM1), VCAM1 (gene 7412)
Nature of the assay: BSK_LPS_VCAM1: BioMAP Diversity Plus: LPS Assay for Vascular cell adhesion molecule 1 (VCAM1) Biomarker Activity (AID 2283086). The note with it: primary human HUVEC with PBMC; actives raise or lower the signal. An outline of the steps:
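ELISA read-out of VCAM-1 at 24 h post-dosing in an LPS-driven HUVEC/PBMC primary human co-culture; gain or loss of signal fitted bidirectionally against DMSO baseline. Cytotoxicity tracked in parallel cultures by SRB total-protein staining.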

Sequence of Tumor necrosis factor (Homo sapiens) (P01375 whole entry, looked up): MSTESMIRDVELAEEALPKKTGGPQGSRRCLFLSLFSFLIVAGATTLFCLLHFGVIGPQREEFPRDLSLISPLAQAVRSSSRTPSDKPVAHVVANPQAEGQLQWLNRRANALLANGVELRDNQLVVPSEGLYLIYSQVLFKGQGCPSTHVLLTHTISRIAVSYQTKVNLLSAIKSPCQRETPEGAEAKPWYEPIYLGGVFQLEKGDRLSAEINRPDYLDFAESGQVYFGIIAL
Sequence of E-selectin (Homo sapiens) (P16581 whole entry, looked up): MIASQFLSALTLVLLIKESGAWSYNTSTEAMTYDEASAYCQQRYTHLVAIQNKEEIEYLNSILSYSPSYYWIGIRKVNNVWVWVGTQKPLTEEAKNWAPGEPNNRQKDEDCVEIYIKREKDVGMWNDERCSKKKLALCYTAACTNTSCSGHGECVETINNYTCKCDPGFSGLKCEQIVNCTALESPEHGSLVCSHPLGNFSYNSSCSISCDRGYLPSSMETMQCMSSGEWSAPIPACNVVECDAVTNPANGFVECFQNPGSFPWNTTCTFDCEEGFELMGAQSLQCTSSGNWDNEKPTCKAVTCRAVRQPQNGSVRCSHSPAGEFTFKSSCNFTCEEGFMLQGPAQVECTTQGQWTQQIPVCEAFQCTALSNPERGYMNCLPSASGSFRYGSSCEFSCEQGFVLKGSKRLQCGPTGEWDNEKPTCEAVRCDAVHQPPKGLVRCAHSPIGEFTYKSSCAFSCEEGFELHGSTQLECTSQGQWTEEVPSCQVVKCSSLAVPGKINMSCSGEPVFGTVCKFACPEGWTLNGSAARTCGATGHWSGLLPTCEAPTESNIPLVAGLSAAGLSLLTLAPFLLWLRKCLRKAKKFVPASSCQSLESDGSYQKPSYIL

Regarding `CCCOc1nn(C(=O)NS(=O)(=O)c2ccccc2C(=O)OC)c(=O)n1C`, the result in assay [1], in assay [2], in [3], in assay [4], in assay [6] and in assay [7] was inactive. In addition, the result in assay [8], in assay [10], in [11], in assay [12], in assay [13] and in assay [14] was inactive. The outcome in assay [15], in assay [16], in assay [17] and in assay [18] was inactive. Further, the half-maximal activity concentration (AC50) in [5] was 0.103 µM (active); in assay [9], 0.907 µM (active).
Consider `COP(=O)(OC)OC(Br)C(Cl)(Cl)Br` (stereo unspecified), for which the AC50 is 27.1 µM (active) in [1]; 31.3 µM (active) in [2]; 32.3 µM (active) in [3]; 31.1 µM (active) in assay [4]; 30.4 µM (active) in assay [5]; 36.9 µM (active) in assay [6]. Besides, the AC50 is 19.4 µM (active) in assay [7]; 32.3 µM (active) in [8]; 30.8 µM (active) in assay [9]; 26 µM (active) in assay [10]; 32.3 µM (active) in [11]; 36.5 µM (active) in assay [12]. The AC50 in assay [14] is 28.5 µM (active); in assay [15], 15.2 µM (active); in assay [16], 28.9 µM (active); in assay [19] it was 26.4 µM (active); in [17], 31.5 µM (active); in assay [18] it was 30.1 µM (active). Also, the result in [13] was inactive.
With `C#CC(C)(C)NC(=O)c1cc(Cl)cc(Cl)c1`, the outcome in assay [1], in [2], in [3], in [4], in assay [5] and in assay [6] was inactive. For the same compound, the outcome in assay [7], in assay [8], in assay [9], in assay [10], in assay [11] and in assay [12] was inactive. For the same compound, the outcome in [13], in [14], in assay [15], in assay [16], in assay [19] and in [17] was inactive. Further, in [18], the result was inactive.
